Reference: PubChem BioAssay (EPA / NIEHS)
Records with an inconclusive call do not appear. Activity calls are given as the source filed them. How the source made its calls, unless noted: active means hit-call score of the fitted dose curve at least 0.9, where 1 is the maximum; inactive means score below 0.9.

Tests used:
[1] = BSK_3C_SRB: Viability Assessment in the BioMAP Diversity Plus: 3C Assay (AID 2283023); conditions: primary human endothelial cells (HUVEC);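 further: fitted both ways against DMSO so a hit may be signal rise or drop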
Summary of the method: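 Primary human umbilical vein endothelial cells in the 3C system were read 24 h after compound dosing. Total protein was stained with 0.1% sulforhodamine B after 10% TCA fixation and read at 560 nm, with bidirectional fitting against DMSO as baseline.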

[2] = read-out: Matrix Metallopeptidase 1 (MMP1), MMP1 (gene 4312); experiment: BSK_BE3C_MMP1: BioMAP Diversity Plus: BE3C Assay for Matrix Metallopeptidase 1 (MMP1) Biomarker Activity (AID 2283024); conditions: primary human bronchial epithelial cells; actives raise or lower the signal
Summary of the method: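 ELISA read-out of MMP1 in human lung bronchial epithelial primary cultures, 24 h post-dose; bidirectional curve fit vs DMSO baseline, gain or loss of signal scored.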

[3] = BSK_3C_Vis: BioMAP Diversity Plus: 3C Assay for Morphology Visualization (AID 2283025); conditions: primary human endothelial cells (HUVEC);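 further: fitted both ways so gain or loss versus DMSO counts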;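 on AC50: light microscopy image of cell morphology used as background control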
Summary of the method: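 HUVEC, 3C system; light microscopy of morphology at 24 h post-dose. Bidirectional fit vs DMSO baseline. Secondary readout, background-control function.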

[4] = read-out: Pselectin, SELP (gene 6403); experiment: BSK_4H_Pselectin: BioMAP Diversity Plus: 4H Assay for Pselectin Biomarker Activity (AID 2283026); conditions: primary human endothelial cells (HUVEC); actives raise or lower the signal
Summary of the method: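 HUVEC, 24 h chemical exposure; P-selectin read by ELISA. Bidirectional curve fit vs DMSO baseline; gain or loss of signal scored.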

[5] = BSK_4H_SRB: Viability Assessment in the BioMAP Diversity Plus: 4H Assay (AID 2283027); conditions: primary human endothelial cells (HUVEC);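 further: cells exposed to compound for 24 h before staining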;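 on AC50: curves fitted both ways versus DMSO so AC50 may be loss or gain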
Summary of the method: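 HUVEC, 24 h post-dose; 10% TCA fix, 0.1% SRB stain, A560 nm. Total protein = overt cytotoxicity, parallel to biomarker read. Bidirectional fit vs DMSO baseline.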

[6] = BSK_BE3C_SRB: Viability Assessment in the BioMAP Diversity Plus: BE3C Assay (AID 2283028); conditions: primary human bronchial epithelial cells;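 on AC50: fitted both ways so AC50 may mark signal gain or loss versus DMSO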
Summary of the method: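 Human primary bronchial epithelial cells were exposed to test chemicals for 24 h. Total protein in parallel cultures was then measured by staining with 0.1% sulforhodamine B after 10% TCA fixation, with absorbance read at 560 nm. Activity was fitted bidirectionally against DMSO.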

[7] = read-out: Thrombomodulin, THBD (gene 7056); experiment: BSK_3C_Thrombomodulin: BioMAP Diversity Plus: 3C Assay for Thrombomodulin Biomarker Activity (AID 2283029); conditions: primary human endothelial cells (HUVEC); actives raise or lower the signal
Summary of the method: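 HUVEC, 3C conditions; compound 24 h; thrombomodulin by ELISA; bidirectional curve fit vs DMSO baseline; parallel SRB total-protein staining for cytotoxicity.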

[8] = read-out: Urokinase-type plasminogen activator receptor (uPAR), PLAUR (gene 5329); experiment: BSK_4H_uPAR: BioMAP Diversity Plus: 4H Assay for Urokinase-type plasminogen activator receptor (uPAR) Biomarker Activity (AID 2283030); conditions: primary human endothelial cells (HUVEC); actives raise or lower the signal
Summary of the method: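 Primary human umbilical vein endothelial cells were exposed to chemical for 24 h before cell-surface uPAR was quantified by ELISA. Activity was fitted bidirectionally against the DMSO negative control baseline.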

[9] = read-out: Vascular endothelial growth factor receptor 2 (Homo sapiens) (UniProt P35968); experiment: BSK_4H_VEGFRII: BioMAP Diversity Plus: 4H Assay for Vascular endothelial growth factor receptor 2 (VEGFR2) Biomarker Activity (AID 2283031); conditions: primary human endothelial cells (HUVEC); actives raise or lower the signal
Summary of the method: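 Primary human umbilical vein endothelial cells in the BioMAP 4H system were dosed with test chemical, and 24 h later VEGFRII was measured by ELISA. Activity was fitted bidirectionally against DMSO as negative control and baseline.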

[10] = read-out: Human Leukocyte Antigen - DR isotype (HLADR), HLA-DRA (gene 3122); experiment: BSK_BE3C_HLADR: BioMAP Diversity Plus: BE3C Assay for Human Leukocyte Antigen - DR isotype (HLADR) Biomarker Activity (AID 2283032); conditions: primary human bronchial epithelial cells; actives raise or lower the signal
Summary of the method: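 Primary human bronchial epithelial cells (BE3C); 24 h chemical exposure; HLA-DR by ELISA; bidirectional curve fit vs DMSO baseline.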

[11] = read-out: Vascular cell adhesion molecule 1 (VCAM1), VCAM1 (gene 7412); experiment: BSK_4H_VCAM1: BioMAP Diversity Plus: 4H Assay for Vascular cell adhesion molecule 1 (VCAM1) Biomarker Activity (AID 2283033); conditions: primary human endothelial cells (HUVEC); actives raise or lower the signal
Summary of the method: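 HUVEC, 24 h post-dose; VCAM-1 by ELISA. Bidirectional curve fit vs DMSO baseline. Parallel SRB total-protein stain (0.1% SRB after 10% TCA fixation, 560 nm) for cytotoxicity.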

[12] = read-out: Interferon-gamma inducible Protein 10 (IP10), CXCL10 (gene 3627); experiment: BSK_BE3C_IP10: BioMAP Diversity Plus: BE3C Assay for Interferon-gamma inducible Protein 10 (IP10) Biomarker Activity (AID 2283034); conditions: primary human bronchial epithelial cells; actives raise or lower the signal
Summary of the method: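 ELISA readout of IP-10 in BE3C system: primary human bronchial epithelial cells, 24 h post-dosing; bidirectional curve fit vs DMSO baseline.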

[13] = read-out: Monokine induced gamma interferon (MIG), CXCL9 (gene 4283); experiment: BSK_BE3C_MIG: BioMAP Diversity Plus: BE3C Assay for Monokine induced gamma interferon (MIG) Biomarker Activity (AID 2283035); conditions: primary human bronchial epithelial cells; actives raise or lower the signal
Summary of the method: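 Dose cells (human primary bronchial epithelial), incubate 24 h, quantify MIG by ELISA, then fit concentration–response in both directions relative to DMSO control.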

[14] = read-out: Transforming growth factor beta 1 (TGFb1), TGFB1 (gene 7040); experiment: BSK_BE3C_TGFb1: BioMAP Diversity Plus: BE3C Assay for Transforming growth factor beta 1 (TGFb1) Biomarker Activity (AID 2283036); conditions: primary human bronchial epithelial cells; actives raise or lower the signal
Summary of the method: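 Read-out: ELISA for TGF-b1 in primary human bronchial epithelial cultures, 24 h post-dose. Bidirectional curve fitting vs DMSO control; gain or loss of signal both scored.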

[15] = read-out: Plasminogen activator inhibitor-1 (PAI1), SERPINE1 (gene 5054); experiment: BSK_BE3C_PAI1: BioMAP Diversity Plus: BE3C Assay for Plasminogen activator inhibitor-1 (PAI1) Biomarker Activity (AID 2283037); conditions: primary human bronchial epithelial cells; actives raise or lower the signal
Summary of the method: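 ELISA read-out of PAI-1 from human bronchial epithelial primary cells, 24 h post-dosing; bidirectional curve fit vs DMSO baseline, gain or loss of signal scored.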

[16] = read-out: Urokinase-type plasminogen activator receptor (uPAR), PLAUR (gene 5329); experiment: BSK_BE3C_uPAR: BioMAP Diversity Plus: BE3C Assay for Urokinase-type plasminogen activator receptor (uPAR) Biomarker Activity (AID 2283039); conditions: primary human bronchial epithelial cells; actives raise or lower the signal
Summary of the method: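 ELISA readout of uPAR on human lung primary bronchial epithelial cells, 24 h post-dosing. Bidirectional curve fit relative to DMSO vehicle baseline; gain or loss of signal both scored.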

[17] = read-out: Interleukin-6 (IL6), IL6 (gene 3569); experiment: BSK_CASM3C_IL6: BioMAP Diversity Plus: CASM3C Assay for Interleukin-6 (IL6) Biomarker Activity for (AID 2283040); conditions: primary human coronary artery smooth muscle cells; actives raise or lower the signal
[18] = read-out: Tissue plasminogen activator (tPA), PLAT (gene 5327); experiment: BSK_BE3C_tPA: BioMAP Diversity Plus: BE3C Assay for Tissue plasminogen activator (tPA) Biomarker Activity (AID 2283041); conditions: primary human bronchial epithelial cells; actives raise or lower the signal
Summary of the method: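 ELISA read-out of tPA on human primary bronchial epithelial cells, 24 h post-dosing; bidirectional fit vs DMSO negative control/baseline.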

[19] = read-out: urokinase plasminogen activator (uPA), PLAU (gene 5328); experiment: BSK_BE3C_uPA: BioMAP Diversity Plus: BE3C Assay for urokinase plasminogen activator (uPA) Biomarker Activity (AID 2283038); conditions: primary human bronchial epithelial cells; actives raise or lower the signal
Summary of the method: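 Human primary bronchial epithelial cells were exposed to chemical for 24 h, then uPA levels were measured by ELISA. Responses were fitted bidirectionally against DMSO as negative control and baseline. Parallel SRB staining of total protein gauged overt cytotoxicity.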

[20] = target: human Vitamin D Receptor (VDR), VDR (gene 7421) (UniProt P11473); experiment: ATG_VDR_TRANS: Attagene TRANS-FACTORIAL HepG2 Assay for human Vitamin D Receptor (VDR) (AID 2283022; active means hit-call score of the fitted dose curve at least 0.9, where 1 is the maximum)
Chain of human Vitamin D Receptor (VDR), VDR (gene 7421) (P11473 whole entry, looked up, the tested form may be a part): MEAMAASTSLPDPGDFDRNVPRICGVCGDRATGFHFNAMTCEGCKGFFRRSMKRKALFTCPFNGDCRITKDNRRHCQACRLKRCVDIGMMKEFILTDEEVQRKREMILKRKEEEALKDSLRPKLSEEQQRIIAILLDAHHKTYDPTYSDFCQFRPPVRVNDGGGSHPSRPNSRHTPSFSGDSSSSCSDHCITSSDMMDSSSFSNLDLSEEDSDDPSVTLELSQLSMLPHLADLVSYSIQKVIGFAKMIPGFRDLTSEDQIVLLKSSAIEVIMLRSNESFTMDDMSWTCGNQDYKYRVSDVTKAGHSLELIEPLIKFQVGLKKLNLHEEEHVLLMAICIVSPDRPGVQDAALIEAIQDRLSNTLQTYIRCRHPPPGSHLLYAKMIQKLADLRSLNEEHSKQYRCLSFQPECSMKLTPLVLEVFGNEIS
Summary of the method: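 HepG2 cells were transiently transfected with multiple GAL4-UAS reporter units, so signal reflects exogenous chimeric receptor-Gal4 activity. After 24 h compound exposure, reporter mRNA was measured by RT-PCR, fluorescent labelling and capillary electrophoresis, fitted for gain of signal versus DMSO.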

Measured: AC50

Cc1ccc(-c2cc(C(F)(F)F)nn2-c2ccc(S(N)(=O)=O)cc2)cc1
active: [1] 23.1 µM | [2] 31.7 µM | [3] 37.5 µM | [4] 25.8 µM | [5] 28 µM | [6] 35.7 µM | [7] 28.4 µM | [8] 20 µM | [10] 33.4 µM | [11] 32.7 µM | [12] 30.6 µM | [13] 39.1 µM | [14] 20 µM | [15] 36.6 µM | [16] 31.6 µM | [17] 32.9 µM | [18] 18.6 µM
inactive: [9]

CN(C)C(=O)NC1(c2ccccc2)CCN(CCC[C@]2(c3ccc(Cl)c(Cl)c3)CCCN(C(=O)c3ccccc3)C2)CC1
active: [1] 6.65 µM | [3] 9.81 µM
not listed: [20]
inactive: all other assays above

NC1CCCCC1
not listed: [2] | [10]
inactive: all other assays above

CCCCCCCCCCCCCCCCO
not listed: [10] | [20]
inactive: all other assays above

CC(N)=O
not listed: [10] | [20]
inactive: all other assays above

Oc1ccc(O)cc1
active: [4] 20 µM | [11] 10.9 µM | [19] 7.83 µM
not listed: [2] | [5]
inactive: all other assays above

Cc1cc(Cc2ccc(N)c(C)c2)ccc1N
not listed: [19] | [20]
inactive: all other assays above

S=c1[nH]c2ccccc2s1
not listed: [2] | [5] | [19]
inactive: all other assays above

C#CC(O)C(CC)CCCC (stereo not given)
not listed: [20]
inactive: all other assays above

CCc1cc(C2=C(C(=O)O)N(c3ccccc3C(F)(F)F)S(=O)(=O)c3ccccc32)cc2c1OCO2
active: [7] 10.2 µM
not listed: [2] | [5] | [19]
inactive: all other assays above

CCCCCCCC(=O)OC
not listed: [2] | [5] | [10] | [19]
inactive: all other assays above

CC(=O)OC1CC(C)OC(C)O1 (stereo not given)
not listed: [19] | [20]
inactive: all other assays above

CC(C)(O)c1ccc(CNC(=O)c2cccnc2Oc2ccc(F)cc2)cc1
not listed: [20]
inactive: all other assays above

CC(COCC(C)OC(=O)c1ccccc1)OC(=O)c1ccccc1 (stereo not given)
not listed: [2] | [10]
inactive: all other assays above

C/C=C/c1ccc(OC)cc1
not listed: [20]
inactive: all other assays above
